Sampled rows, rich in hits. Any-hit rate of the full collection: about 0.79%.
E coli growth-1: counter-screen for AddAB inhibitors: E. coli growth inhibition. inhibition, % at 11.9 µM. AID 449728. 330,000 tested, 0.27% active. E. coli V3065 growth, OD600 absorbance, 18 h;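 active = inhibition above the campaign's mean inhibition across all tested compounds plus 3 SD, cut at about 9.9% in these data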;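 also: uninfected addAB+ strain grown without phage in ampicillin broth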
Tat transport: inhibitors of E. coli Tat protein transport; E. coli MC4100 TorA-mCherry Tat export, fluorescence; inhibition, % at 10 µM; 340,000 tested, 0.036% active; AID 488895;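 active = mean replicate inhibition at least 50% and at least half of replicates individually reaching 50%; inconclusive = only one of the two criteria met; inactive = neither criterion met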;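 also: exported cargo escapes ClpAP degradation while cytoplasmic cargo is degraded and loses fluorescence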
AI-2 QS mod: Vibrio harveyi AI-2 quorum sensing modulation | 300,000 tested, 0.4% active | Vibrio harveyi JMH597 AI-2 luminescence/OD600 ratio, 9 h; active compounds read low; strain lacks LuxN and CqsS sensors; 0 = neutral-control median | activity change, % at 7.5 µM; in the data active = activity change below about -75%, passing the limit was not always enough; inconclusive = no clear call, values can overlap the other calls;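 also: luminescence divided by OD600 gain over 9 h not by final OD600 alone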
E coli growth-2: E. coli growth inhibition | Escherichia coli growth, OD600, 23 h; active compounds read low | 330,000 tested, 0.21% active | OD600 absorbance (test concentration not listed) | AID 1053175;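 active = OD600 absorbance below the run mean of sample wells minus 3.6 SD, in any replicate, cut at about 0.56 in these data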
AddAB inh: less growth of phage-infected E. coli with AddAB | inhibition, % at 11.9 µM | 330,000 tested, 0.29% active | E. coli expressing H. pylori AddAB, absorbance growth; in the data active = inhibition above about 12%
phage Ecoli inh: E. coli growth loss with phage present. 360,000 tested, 0.26% active. growth absorbance. inhibition, % at 11.9 µM; in the data active = inhibition above about 11%
JMH597 growth: retest: blocks Vibrio harveyi JMH597 growth | shares compounds with AI-2 QS mod | OD600 absorbance, 9 h; lacks LuxN and CqsS sensors | growth inhibition, % at 7.5 µM | 750 tested, 1% active;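 active = every replicate shows growth inhibition above 50%; inconclusive = at least half, but not all, replicates pass that cutoff; inactive = fewer than half of replicates pass it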
BB721 const-QS lum: retest counter-screen: luminescence loss in constitutive-on quorum sensing strain BB721. shares compounds with AI-2 QS mod. 750 tested, 95% active. Vibrio harveyi BB721 luminescence, 9 h. inhibition, % at 7.5 µM;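 active = inhibition above about 80% in every replicate, not just on average, limit read from the data; inconclusive = at least half of replicates past the limit, but not all; inactive = fewer than half of replicates past the limit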
BB721 growth: retest: inhibitors of Vibrio harveyi BB721 growth; OD600 absorbance, 9 h; shares compounds with AI-2 QS mod; AID 2728; growth inhibition, % at 7.5 µM; 750 tested, 3% active;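 active = every replicate shows growth inhibition above 50%; inconclusive = at least half but not all replicates above 50% inhibition; inactive = under half of replicates above 50% inhibition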
JMH597 AI-2 mod: Vibrio harveyi AI-2 signaling luminescence modulation – JMH597 strain, confirmation | shares compounds with AI-2 QS mod | Vibrio harveyi JMH597 AI-2 quorum sensing luminescence, 9 h; luxN and CqsS knockout, AI-2 only | inhibition, % at 7.5 µM | 750 tested, 97% active;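 active = every replicate shows more than 75% inhibition of signal versus neutral control wells; inconclusive = half to three quarters of replicates exceed 75% inhibition; inactive = fewer than half of replicates exceed 75% inhibition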
Hits are given with their value; – = inactive; ? = inconclusive; · = not tested or not shown.

SMILES	E coli growth-1	Tat transport	AI-2 QS mod	E coli growth-2	AddAB inh	phage Ecoli inh	JMH597 growth	BB721 const-QS lum	BB721 growth	JMH597 AI-2 mod
Clc1cccc(OCc2nnc(-c3ccccc3Br)o2)c1	–	–	-90	–	–	–	?	97	82	98
O=C(O)c1ccc(N/N=C/c2cc3c(cc2[N+](=O)[O-])OCO3)cc1	–	–	?	·	–	–	–	93	–	94
CCCOc1ccc(C=NNC(=S)Nc2ccccc2[N+](=O)[O-])c(O)c1	·	·	·	–	·	·	·	·	·	·
COc1cccc(OCc2cc(/C=N/Nc3ccc(C(=O)O)cc3)ccc2OC)c1	–	–	-84	·	–	–	–	92	–	95
CCCCOC(=O)Nc1ccc(S(=O)(=O)Nc2ncccn2)cc1	–	–	-91	–	–	–	–	96	–	97
CC(C)NC(=O)Nc1ccc2c(c1)C(=O)N(C(C)CO)CC(C)C(CN(C)C(=O)NC1CCCCC1)O2 (configuration not stated)	·	·	·	–	·	·	·	·	·	·
COc1ccc(CSc2nc3ccccc3[nH]2)cc1	–	–	-85.3	–	–	–	–	91.9	–	95.8
COc1ccc2cc(C=NNC(=O)CN(c3ccccc3C)S(=O)(=O)c3ccccc3)c(Cl)nc2c1	·	·	·	–	·	·	·	·	·	·
O=C(Cc1ccc(Cl)cc1)N/N=C/c1ccncc1	–	–	-81.2	·	–	–	–	91.8	–	92.2
Cc1ccc(CNC(=O)Nc2ccc(Cl)cc2)cc1	–	–	-83	–	–	–	–	86	–	90
CCN(C(=O)C1CCN(c2nc(-c3ccc(OC)cc3)no2)CC1)c1ccccc1	–	–	–	–	–	–	·	·	·	·
c1ccc(CSc2nnc(-c3ccncc3)o2)cc1	–	–	-88	–	–	–	–	95	–	96
COC(=O)c1ccc(C(NC(=O)OCc2ccccc2)C(C)=CC(C)C(=O)NCc2ccc(-c3ccccc3)cc2)cc1 (configuration not stated)	·	·	·	–	·	·	·	·	·	·
CCSc1ccc(C2C3C(=O)N(CC)C(=O)C3[C@]3(C(=O)OC)CCCCN23)cc1 (some centres not stated)	·	·	·	–	·	·	·	·	·	·
COc1cccc(CSc2nnc(-c3ccc(F)cc3)o2)c1	–	–	-91	–	–	–	–	96	–	97
CCSC1=NC(=Cc2ccccc2)C(=O)N1	·	·	·	–	·	·	·	·	·	·
COc1ccc(CNC(=O)c2cc(-c3ccccc3O)n[nH]2)cc1	–	–	–	–	–	–	·	·	·	·
CCC1=C(OC(=O)N(CC)CC)N2C(=O)OC(=NCCc3c[nH]c4ccccc34)[C@]2(C)C2C1=CCC1C(=O)N(C)C(=O)C12 (some centres not stated)	·	·	·	–	·	·	·	·	·	·
CC(=O)NC/C(C)=N\Nc1ccc([N+](=O)[O-])cc1	–	–	-86	·	–	–	–	96	55	96
O=C1NN=C(c2ccc(Br)cc2)CC1c1ccc(Cl)cc1 (configuration not stated)	–	–	-84	–	–	–	–	98	–	97
COC(=O)NCc1ccc(Cl)c(Cl)c1	–	–	–	·	–	–	·	·	·	·
Cc1ccc(C(=O)Cn2nnc(-c3ccccc3-n3cnnn3)n2)cc1	–	–	–	–	–	–	·	·	·	·
CCc1ccc(CNC(=O)Cn2nc(-c3ccc(C)cc3)ccc2=O)cc1	–	·	-79	·	–	·	–	90	–	94
COc1ccc(NC(=O)CSCC(=O)N(C)CC(=O)Nc2ccc(Cl)c(C(F)(F)F)c2)cc1	–	–	-80.5	–	–	–	–	89.2	–	91.2
COC(=O)c1cccc(NC(=O)C(C)N2C(=O)c3ccccc3C2=O)c1 (configuration not stated)	–	–	-86	–	–	–	–	95	–	97
SMILES	E coli growth-1	Tat transport	AI-2 QS mod	E coli growth-2	AddAB inh	phage Ecoli inh	JMH597 growth	BB721 const-QS lum	BB721 growth	JMH597 AI-2 mod
O=C1CCCC=CCC(CC(=O)N(CCO)Cc2ccccc2)C(=O)NC(c2ccccc2)CO1 (configuration not stated)	·	·	·	–	·	·	·	·	·	·
c1ccc(OCCCc2nc(-c3cccnc3)no2)cc1	–	–	-93	–	–	–	–	98	–	99
O=C(Nc1cnn(Cc2ccc(F)cc2)c1)c1cnccn1	–	–	-95	–	–	–	–	98	–	98
NS(=O)(=O)c1ccc(N=Nc2c(O)ccc3ccccc23)cc1	–	–	–	–	–	–	·	·	·	·
CC(=O)NC1=NC(=O)C(=Cc2cc(C)n(-c3cccc(C(=O)O)c3)c2C)S1	·	·	·	–	·	·	·	·	·	·
Cc1nnc(NC(=O)Cn2nc(C)c3ccccc3c2=O)s1	–	–	-90	–	–	–	–	98	–	99
COC(=O)C1CC1C(NC(=O)c1cc(C)on1)c1ccccc1 (configuration not stated)	·	·	·	–	·	·	·	·	·	·
COc1ccc(C=NNS(=O)(=O)c2ccc(NC(C)=O)cc2)cc1	·	·	·	–	·	·	·	·	·	·
CCOC(=O)c1ccc(C=C2c3ccccc3C(=O)N2c2ccccc2)cc1F	·	·	·	–	·	·	·	·	·	·
Cc1ccc(CNC(=O)NCc2ccccc2)cc1	–	–	–	–	–	–	·	·	·	·
Cc1ccc(S(=O)(=O)/C=C/c2ccccc2)cc1	–	–	-85.2	·	–	–	–	92.7	–	99.6
O=C(NCc1ccc(Cl)cc1)Nc1ccc(F)cc1	·	–	?	–	·	–	–	96	–	96
Cc1ccc(CSc2nnc(-c3cccnc3)n2N)cc1	–	–	-90	–	–	–	–	96	–	97
O=C(CCS(=O)(=O)c1ccccc1)Nc1ccc(S(=O)(=O)Nc2nccs2)cc1	–	–	·	–	–	–	·	·	·	·
COc1ccc(-c2nnn(-c3cc(Cl)cc(Cl)c3)c2N)cc1	–	–	–	–	–	–	·	·	·	·
Cc1ccc(C(=O)NN=C/C=C/c2ccccc2[N+](=O)[O-])cn1	·	·	·	–	·	·	·	·	·	·
O=C(Cn1nnc2ccccc2c1=O)Nc1ccc(S(=O)(=O)N2CCOCC2)cc1	–	–	-97	–	–	–	–	99	–	100
Cc1ccc(O)c(CNc2cnc3ccccc3c2)c1	–	–	-97	–	–	–	–	99	–	99
CC(=O)Nc1ccc(NC(=O)CCn2c(=S)oc3ccccc32)cc1	–	–	–	–	–	–	·	·	·	·
O=C(NN=C/C=C/c1ccccc1[N+](=O)[O-])c1cccs1	·	·	·	–	·	·	·	·	·	·
COc1ccc(C=NNC(=O)CNC(=O)C2COc3ccccc3O2)cc1OC (configuration not stated)	·	·	·	–	·	·	·	·	·	·
O=C1CCC(=O)N1c1ccc(CSc2nc3ccccc3[nH]2)cc1	–	–	–	–	–	–	·	·	·	·
Cc1cccc(-c2noc(Cc3ccc(Cl)cc3)n2)c1	–	–	–	–	–	–	·	·	·	·
Fc1ccc(C=NNc2nn[nH]n2)cc1	·	·	·	–	·	·	·	·	·	·
CN(C)S(=O)(=O)c1ccc(NC(=O)COc2ncnc3sccc23)cc1	–	–	-96.9	–	–	–	–	99.6	–	99.8

High-throughput results from PubChem BioAssay.
